The results in this text go back to PubChem BioAssay.

For one assay, the target named is Albumin (Bos taurus) (UniProt P02769). Briefly: bovine serum albumin binders on microarray, profiling panel, artefact control for SMM control protein annotation, biochemical, small-molecule microarray, Alexa647 label, 635/667 nm fluorescence (AID 1118).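 Note: score merges 667 nm emission intensity and signal-to-noise per printed compound spot.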 As to conditions: BSA-A647 binding, fluorescence 635 nm, higher = more signal.
Assay [1] can be described thus: small-molecule microarray binders of probe aXIP, primary screen, biochemical, NeuroSMM set, 635/667 nm fluorescence (AID 1119).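 Note: probe is the protein aXip251-270 applied at 1 µg/mL to compound-printed slides; binding of probe to printed compounds measured as 667 nm fluorescence plus signal to noise.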 As to conditions: higher = more signal, called active from +8 up or from −8 down.
Assay [2] is described as follows: small-molecule binders of probe aNOTCH3, primary screen, biochemical, small-molecule microarray, 635/667 nm fluorescence (AID 1120).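 Note: probe is a biotin-tagged antibody raised against NOTCH3 rather than NOTCH3 protein; score merges spot fluorescence near 667 nm with spot signal to noise.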 The following applies: higher = more signal.
Assay [3] in a line: small-molecule binders of probe aNOTCH2, primary screen, biochemical, small-molecule microarray, 635/667 nm fluorescence (AID 1121).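 Note: score merges feature fluorescence read at 667 nm with its signal to noise.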 The following applies: higher = more signal.
The target of assay [4] is Carbonic anhydrase 2 (Homo sapiens) (UniProt P00918). Briefly: CAII small-molecule binders, profiling panel, biochemical, small-molecule microarray, Alexa647-labelled CAII (AID 1122). As to conditions: CAII-A647 binding fluorescence, higher = more signal.
The nature of assay [5]: COS7 lysate on small-molecule microarray, probe aHis, 635 nm (AID 1123).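 Note: z-score combines 667nm fluorescence intensity with signal-to-noise per printed compound spot.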 As to conditions: COS7 cell lysate, fluorescence, higher = more signal.
Assay [6] in a line: compound binding in COS7 lysate, probe aLAP1, primary screen, cell lysate, small-molecule microarray (AID 1124).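 Note: lysate comes from COS7 cells expressing LAP1 and is applied at 0.3 µg/mL; score merges spot fluorescence near 667 nm with signal-to-noise over triplicate slides.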 As to conditions: probe aLAP1, fluorescence, higher = more signal.
The subject of another assay is Sam68 (KHDRBS1). Kind of assay: Sam68 small-molecule binders, primary screen, biochemical, small-molecule microarray, 635 nm fluorescence (AID 1125).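 Note: score merges 667 nm channel intensity with signal to noise over triplicate slides.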 The following applies: small-molecule microarray binding, higher = more signal.
Assay [7] has as its system Chordin-like protein 2 (CHRDL2). Briefly: CHRDL2 small-molecule binders, primary screen, biochemical, small-molecule microarray, 635 nm fluorescence (AID 1126).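 Note: printed compound slides probed with Chrdl2 protein at 4 µg/mL for 1 h at 4 C; score merges 667 nm emission intensity with signal to noise over three replicate slides.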 As to conditions: small-molecule microarray binding, fluorescence 635 nm; higher = more signal.
Assay [8] deals with Concanavalin-A (Canavalia ensiformis) (UniProt P02866). Kind of assay: ConA small-molecule binders, primary screen, artefact control for SMM control protein annotation, biochemical, small-molecule microarray, Alexa647 label, 635 nm (AID 1127).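 Note: z combines 667 nm emission intensity with signal-to-noise across three replicate slides.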 As to conditions: ConA-A647 binding fluorescence, higher = more signal.
The nature of assay [9]: anti-His antibody binders, primary screen, artefact control for SMM control protein annotation, biochemical, small-molecule microarray, 635 nm fluorescence (AID 1128).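 Note: score merges feature fluorescence with signal-to-noise for each printed compound spot.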 The following applies: anti-His Alexa647 antibody binding, higher = more signal.
The subject of assay [10] is Human papillomavirus type 1a E7 protein (residues 1-88). Kind of assay: HPV1a E7 small-molecule binders, primary screen, biochemical, small-molecule microarray, residues 1-88, 635 nm (AID 1129). As to conditions: small-molecule microarray binding, fluorescence 635 nm; higher = more signal.
For assay [11], the target named is Focal adhesion kinase 1 (Homo sapiens) (UniProt Q05397). Kind of assay: small-molecule microarray binders of FAK, primary screen, biochemical, 635/667 nm fluorescence, BSA, DTT (AID 1130).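 Note: composite of spot emission at 667 nm and signal to noise over triplicate slides.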 As to conditions: PTK2 binding, 635 nm fluorescence, higher = more signal.
Assay [12] has as its system Fibrinogen (Alexa647-labelled). Briefly: fibrinogen binders on compound microarrays, profiling panel, artefact control for SMM control-protein annotation, biochemical, small-molecule microarray, 635/667 nm fluorescence (AID 1131).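 Note: z-score merges 667 nm fluorescence with per-spot signal-to-noise over triplicate slides.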 As to conditions: fibrinogen-A647 binding fluorescence, higher = more signal.
The target in assay [13] is Follistatin (Homo sapiens) (UniProt P19883). Kind of assay: follistatin binders on small-molecule microarrays, primary screen, biochemical, small-molecule microarray, 635/667 nm fluorescence (AID 1132). The following applies: FST binding, 635 nm fluorescence, higher = more signal.
For assay [14], the target named is Fibroblast growth factor 2 (Homo sapiens) (UniProt P09038). Briefly: FGF2 binders on small-molecule microarrays, primary screen, biochemical, small-molecule microarray, 635/667 nm fluorescence (AID 1133). As to conditions: small-molecule microarray binding, FGF2, fluorescence 635/667; higher = more signal.
A short description of assay [15]: mitochondrial membrane potential change in A549 cells, profiling panel, cell-based, JC-1 fluorescence, basal, 24 h, 100 nL (AID 1138).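 Note: A549 lung adenocarcinoma cells under basal conditions with no added stimulus; test concentration not given here.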 As to conditions: higher = more signal.
The next assay has as its system Lefty1. Briefly: Lefty1 binders on small-molecule microarrays, primary screen, biochemical, small-molecule microarray, 635/667 nm fluorescence (AID 1139). The following applies: small-molecule microarray binding, fluorescence 635/667; higher = more signal.
In assay [16] the test system is wheat germ agglutinin (Triticum aestivum), Alexa647-labelled. Kind of assay: wheat germ agglutinin binders on compound microarrays, profiling panel, artefact control for SMM control-protein annotation, biochemical, small-molecule microarray, 635/667 nm fluorescence (AID 1140).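 Note: score merges 667 nm feature emission with signal to noise over triplicate slides.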 As to conditions: WGA-A647 binding, 635 nm fluorescence, higher = more signal.
Assay [17] addresses Luciferin 4-monooxygenase (Photinus pyralis) (UniProt P08659). Kind of assay: firefly luciferase enzyme inhibitors, primary screen, biochemical, luminescence, purified enzyme, 2006 set (AID 1141).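 Note: cell-free assay with purified firefly luciferase at 100 ng per well in PBS; test concentration not given here.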 As to conditions: SteadyGlo luminescence, 30 min, higher = more signal, called active from +8 up or from −8 down.

Calls of active or inactive are those of the source.

Chain of Albumin (Bos taurus) (P02769 whole entry, looked up): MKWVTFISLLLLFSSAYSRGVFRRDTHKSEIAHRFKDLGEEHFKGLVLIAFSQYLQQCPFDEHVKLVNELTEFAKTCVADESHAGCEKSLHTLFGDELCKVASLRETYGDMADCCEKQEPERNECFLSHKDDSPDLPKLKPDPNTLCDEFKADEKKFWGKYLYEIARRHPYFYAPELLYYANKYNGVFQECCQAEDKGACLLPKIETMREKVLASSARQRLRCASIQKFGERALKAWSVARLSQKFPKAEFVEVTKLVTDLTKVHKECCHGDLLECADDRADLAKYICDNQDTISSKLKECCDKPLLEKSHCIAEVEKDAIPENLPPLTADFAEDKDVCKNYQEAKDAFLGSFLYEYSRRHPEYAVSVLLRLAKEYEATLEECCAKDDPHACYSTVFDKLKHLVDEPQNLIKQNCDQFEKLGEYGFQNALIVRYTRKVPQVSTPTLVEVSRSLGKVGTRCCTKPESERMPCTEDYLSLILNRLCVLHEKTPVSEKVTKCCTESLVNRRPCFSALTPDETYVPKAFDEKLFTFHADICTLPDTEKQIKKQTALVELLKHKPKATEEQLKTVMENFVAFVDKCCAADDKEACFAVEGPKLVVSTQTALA
Chain of Fibroblast growth factor 2 (Homo sapiens) (P09038 whole entry, looked up): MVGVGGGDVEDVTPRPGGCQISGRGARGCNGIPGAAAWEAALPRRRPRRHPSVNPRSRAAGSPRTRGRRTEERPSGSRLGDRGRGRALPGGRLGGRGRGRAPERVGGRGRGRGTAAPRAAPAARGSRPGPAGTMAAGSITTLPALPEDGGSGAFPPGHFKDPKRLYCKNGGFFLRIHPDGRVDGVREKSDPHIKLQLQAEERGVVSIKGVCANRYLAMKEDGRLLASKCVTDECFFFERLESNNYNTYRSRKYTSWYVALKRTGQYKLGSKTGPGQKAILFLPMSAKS
Chain of Follistatin (Homo sapiens) (P19883 whole entry, looked up): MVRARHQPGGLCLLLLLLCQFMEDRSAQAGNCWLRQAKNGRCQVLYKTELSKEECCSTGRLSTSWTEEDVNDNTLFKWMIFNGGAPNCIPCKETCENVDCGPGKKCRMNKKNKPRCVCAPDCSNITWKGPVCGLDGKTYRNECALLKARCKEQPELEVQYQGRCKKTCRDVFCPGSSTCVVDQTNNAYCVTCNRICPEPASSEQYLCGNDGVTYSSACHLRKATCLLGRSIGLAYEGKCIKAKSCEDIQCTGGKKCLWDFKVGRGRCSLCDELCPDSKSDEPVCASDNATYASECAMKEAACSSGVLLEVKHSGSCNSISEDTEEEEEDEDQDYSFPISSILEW
Chain of Focal adhesion kinase 1 (Homo sapiens) (Q05397 whole entry, looked up): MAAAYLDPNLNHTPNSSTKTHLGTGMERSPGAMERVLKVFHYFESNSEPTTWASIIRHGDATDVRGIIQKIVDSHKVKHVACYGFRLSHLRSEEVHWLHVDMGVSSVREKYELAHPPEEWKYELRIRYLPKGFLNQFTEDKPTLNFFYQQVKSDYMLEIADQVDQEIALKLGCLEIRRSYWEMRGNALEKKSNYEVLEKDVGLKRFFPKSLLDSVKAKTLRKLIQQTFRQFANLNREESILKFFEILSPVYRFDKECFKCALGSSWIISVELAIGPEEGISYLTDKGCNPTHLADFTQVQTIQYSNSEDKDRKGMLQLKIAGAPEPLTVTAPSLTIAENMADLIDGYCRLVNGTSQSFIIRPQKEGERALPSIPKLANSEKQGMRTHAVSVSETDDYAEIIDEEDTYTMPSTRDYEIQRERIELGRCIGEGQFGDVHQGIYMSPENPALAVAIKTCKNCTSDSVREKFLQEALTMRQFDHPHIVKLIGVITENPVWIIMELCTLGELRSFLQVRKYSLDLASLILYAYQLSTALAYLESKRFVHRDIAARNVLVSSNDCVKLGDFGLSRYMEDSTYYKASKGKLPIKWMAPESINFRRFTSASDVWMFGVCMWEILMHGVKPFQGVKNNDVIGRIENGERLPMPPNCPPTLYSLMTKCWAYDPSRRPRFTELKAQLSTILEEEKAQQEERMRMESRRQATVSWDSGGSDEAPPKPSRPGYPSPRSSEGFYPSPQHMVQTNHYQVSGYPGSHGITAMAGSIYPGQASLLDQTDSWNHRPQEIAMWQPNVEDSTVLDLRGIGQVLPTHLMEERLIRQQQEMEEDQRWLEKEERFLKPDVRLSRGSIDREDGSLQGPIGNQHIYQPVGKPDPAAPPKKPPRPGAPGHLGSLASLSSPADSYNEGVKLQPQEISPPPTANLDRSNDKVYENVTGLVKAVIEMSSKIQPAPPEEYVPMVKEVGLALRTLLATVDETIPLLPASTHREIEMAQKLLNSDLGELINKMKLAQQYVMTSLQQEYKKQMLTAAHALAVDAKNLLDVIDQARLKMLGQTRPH
Chain of Concanavalin-A (Canavalia ensiformis) (P02866 whole entry, looked up): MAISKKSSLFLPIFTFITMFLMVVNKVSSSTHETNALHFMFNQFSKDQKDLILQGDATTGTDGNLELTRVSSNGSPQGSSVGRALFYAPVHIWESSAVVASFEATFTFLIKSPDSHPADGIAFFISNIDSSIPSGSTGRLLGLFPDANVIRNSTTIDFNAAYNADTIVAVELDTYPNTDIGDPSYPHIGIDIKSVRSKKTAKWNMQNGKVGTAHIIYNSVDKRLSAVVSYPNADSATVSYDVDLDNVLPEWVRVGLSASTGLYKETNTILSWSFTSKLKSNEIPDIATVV
Chain of Luciferin 4-monooxygenase (Photinus pyralis) (P08659 whole entry, looked up): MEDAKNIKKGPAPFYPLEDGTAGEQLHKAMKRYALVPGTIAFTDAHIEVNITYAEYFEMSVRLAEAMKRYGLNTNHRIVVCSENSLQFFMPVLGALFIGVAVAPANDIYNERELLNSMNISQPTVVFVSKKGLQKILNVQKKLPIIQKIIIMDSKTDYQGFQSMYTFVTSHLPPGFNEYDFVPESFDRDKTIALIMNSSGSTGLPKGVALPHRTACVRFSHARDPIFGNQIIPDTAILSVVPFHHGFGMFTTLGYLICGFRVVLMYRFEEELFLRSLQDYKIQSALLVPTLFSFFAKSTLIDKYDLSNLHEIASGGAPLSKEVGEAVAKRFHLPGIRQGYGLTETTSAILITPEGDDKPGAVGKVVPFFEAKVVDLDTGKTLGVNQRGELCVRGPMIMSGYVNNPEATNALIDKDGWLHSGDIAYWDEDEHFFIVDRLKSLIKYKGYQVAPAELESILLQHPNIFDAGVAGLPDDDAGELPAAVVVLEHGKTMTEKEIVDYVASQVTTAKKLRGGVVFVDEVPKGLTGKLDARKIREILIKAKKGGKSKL

`NC(=O)NCC#Cc1ccc2c(c1)[C@]1(C(=O)N2)[C@H](c2ccccc2OCCO)N2[C@H](c3ccccc3)[C@H](c3ccccc3)OC(=O)[C@H]2[C@@H]1C(=O)O`: the composite z-score with Albumin (Bos taurus) was 0.276; in assay [2] it was -0.245; in assay [3], -0.0772; in [4], 0.496; in assay [5], 0.259; in [6], 0.931. For the same compound, the composite z-score in the assay with Sam68 (KHDRBS1) is 0.293; in assay [7], -0.128; in [8], 0.96; in [9] it was -0.241; in [10] it was -0.464; in assay [11], -0.178. For the same compound, the composite z-score in assay [12] amounted to 0.277; in [13], 0.728; in assay [14] it was 0.387; with Lefty1 it was 0.477; in assay [16] it was 0.225. Moreover, the composite Z-score in assay [1] is 0.155 (inactive). For the same compound, the z-score was -0.545 in assay [15] and -0.521 (inactive) in assay [17].
As to `CCCNC(=O)[C@@]1(Sc2ccc(C)cc2)CC(=O)N(C2Cc3ccccc3C2)[C@@H]1c1ccc(CO)cc1I`, the composite z-score is -0.533 with Albumin (Bos taurus); 0.606 in assay [2]; -0.0186 in assay [3]; 0.427 in assay [4]; 0.807 in [5]; 0.702 in assay [6]. Moreover, the composite z-score with Sam68 (KHDRBS1) is 0.95; in assay [7], 0.378; in assay [8], -0.162; in [9], 1.59; in [10], 0.255; in assay [11], 0.371. Besides, the composite z-score is 0.34 in [12]; 1.01 in assay [13]; -0.209 in assay [14]; 0.489 in the assay with Lefty1; 0.157 in assay [16]. Further, the composite Z-score in [1] was -0.0764 (inactive). Moreover, the z-score in assay [15] is 1.87; in [17] it was -0.767 (inactive).
Turning to `CC(CO)N1C(=O)[C@]2(C)C3C(=O)OCCC/C=C\[C@H]3OC23C=CCN(c2ccc(Cl)cc2)C(=O)[C@@H]13` (stereo not given in full), the composite z-score with Albumin (Bos taurus) was 0.739; in assay [2], -0.186; in assay [3], -0.14; in assay [4] it was 0.867; in [5] it was -0.354; in assay [6], 0.644. Moreover, the composite z-score is -1.61 with Sam68 (KHDRBS1); 0.217 in assay [7]; -0.474 in [8]; -0.263 in assay [9]; -0.48 in [10]; 1.53 in assay [11]. Also, the composite z-score in assay [12] was -0.316; in assay [13], -0.568; in assay [14] it was -0.85; in the assay on Lefty1 it was -0.506; in assay [16], -0.335. For the same compound, the composite Z-score in [1] is -0.462 (inactive). Besides, the z-score is 0.444 in assay [15] and -0.53 (inactive) in [17].
Consider `COC(=O)[C@@]1(Cc2ccc(OC)cc2)[C@H]2c3cc(C(=O)N4CCCC4)n(CCc4c[nH]c5ccc(OC)cc45)c3C[C@H]2CN1C(=O)c1ccccc1`, for which the composite z-score in the assay with Albumin (Bos taurus) is 0.93; in assay [2], 0.319; in assay [3] it was 0.387; in assay [4] it was 0.711; in assay [5] it was 2.81; in assay [6], 0.8. The composite z-score with Sam68 (KHDRBS1) is 1.11; in assay [7], -1.04; in assay [8], 0.852; in assay [9], 1.99; in assay [10], 1.18; in assay [11] it was 0.894. Besides, the composite z-score in [12] was 0.755; in [13], 1.22; in assay [14], -0.904; in the assay with Lefty1 it was -0.162; in [16], 1.29. Also, the composite Z-score in [1] was -0.453 (inactive). Further, the z-score is 0.675 in [15] and 1.3 (inactive) in assay [17].
On to `CCOC(=O)C[C@H]1[C@H](OC(=O)Cc2ccc3c(c2)OCO3)[C@@H](NC(=O)c2ccc3ccccc3n2)c2cc(OCCCO)ccc2N1C(=O)c1ccccc1`, for which the composite z-score in the assay with Albumin (Bos taurus) is -0.233; in assay [2] it was -0.124; in [3], -0.18; in assay [4], 0.0645; in assay [5], 0.109; in assay [6] it was -0.115. Also, the composite z-score is 0.416 with Sam68 (KHDRBS1); 0.528 in assay [7]; 0.321 in assay [8]; -0.0867 in assay [9]; 0.381 in assay [10]; -0.0076 in assay [11]. The composite z-score is 0.364 in assay [12]; 0.803 in assay [13]; 0.902 in assay [14]; 0.755 in the assay with Lefty1; 0.326 in [16]. Further, the composite Z-score in [1] is 0.221 (inactive). For the same compound, the figures for the z-score in [15] and in assay [17] were 2.23 and -0.992 (inactive), respectively.
